Only some compounds are listed: those with a hit (about 1.2% of all), similar ones and a draw of the others.
AMA1 RON2 block: AMA1-RON2 (P. falciparum) interaction inhibition; AlphaScreen AMA1-biotinylated RON2 peptide binding; AID 720542; 0.2% of 360,000 active; Potency, µM (highest dose often 58.2 µM), without a hit: at the top dose activity change, negative = inhibition, usual class: inhibitors;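 note: potency is the fitted concentration of half-maximal effect; 0% = vehicle wells and -100% = peptide control; nearly all actives have a fitted effect of over 45% in size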
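AMA1 (3D7) with his tag at 25 nM final met compounds first, then biotinylated RON2 peptide at 25 nM; detection used donor plus acceptor beads, 10 µg/mL apiece, read by AlphaScreen after 30 min at room temperature.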
NS1 inh: inhibitors of influenza NS1 protein function | Potency, µM (doses to about 46.1 µM), without a hit: at the highest dose activity, positive = more growth | 0.4% of 270,000 active; calls by dose curve; note: potency is the fitted concentration of half-maximal effect; actives are rising curves; nearly all actives have a fitted effect of over 50% in size
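OD600 was taken as the measure of yeast growth restored by compound in an NS1-expressing S. cerevisiae strain. Cells had been washed out of glucose medium and diluted 1:100 into galactose -URA medium, pH 6.0.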
LmPK inh: blocks Leishmania mexicana pyruvate kinase activity; Q27686; purified LmPK, Kinase-Glo ATP luminescence, 1 h; Potency, µM (doses to about 57.5 µM), without a hit: at the top dose activity change, negative = inhibition, actives largely listed as inhibitors; 0.37% of 290,000 active; AID 1721; note: potency is the fitted concentration of half-maximal effect; % is set by controls: 0 for no effect and ±100 for the full control effect
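Screened at intermediate enzyme activity to detect both inhibitors and activators: LmPK at 0.1 nM, with a 0.5 nM enzyme column as activation reference. PEP 0.5 mM, ADP 0.1 mM; ATP detected by luminescence after 1 h.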
Giardia FBPA inh: blocks Giardia fructose-bisphosphate aldolase activity | A8B2U2 | purified Giardia FBPA | Potency, µM (titrated, usually from 59.6 µM), for inactives: at the highest dose activity, negative = inhibition, actives largely listed as inhibitors | 0.71% of 290,000 active; note: potency is the fitted concentration of half-maximal effect; % is set by controls: 0 for no effect and ±100 for the full control effect; nearly all actives have a fitted effect of over 55% in size
Target sequence (A8B2U2 whole entry, looked up): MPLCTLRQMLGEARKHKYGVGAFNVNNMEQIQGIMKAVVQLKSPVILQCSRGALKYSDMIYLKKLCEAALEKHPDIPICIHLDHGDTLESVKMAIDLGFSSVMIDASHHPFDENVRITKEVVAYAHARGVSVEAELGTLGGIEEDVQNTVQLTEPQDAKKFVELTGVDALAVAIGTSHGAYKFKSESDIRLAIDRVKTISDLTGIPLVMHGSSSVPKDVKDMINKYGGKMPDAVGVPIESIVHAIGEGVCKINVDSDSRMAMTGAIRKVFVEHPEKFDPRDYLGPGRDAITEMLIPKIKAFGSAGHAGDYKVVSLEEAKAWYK
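40 nM FBPA preincubated 10 min at RT with compound (up to 57.5 uM final), then substrate plus GAPDH/TPI/NAD/arsenate coupling and diaphorase/resazurin added. Fluorescence read after 20 min at RT, 525/598 nm.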
Tb PYK inh: blocks Trypanosoma brucei pyruvate kinase; AID 624173; 0.12% of 410,000 active; TbPYK enzyme, Kinase-Glo Plus ATP luminescence, 45 min; Potency, µM (highest dose often 76.8 µM), inactives show at the highest dose activity, negative = inhibition, most hits filed as inhibitors; Q57TT1; note: potency is the fitted concentration of half-maximal effect; % is set by controls: 0 for no effect and ±100 for the full control effect; nearly all actives have a fitted effect of over 50% in size
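TbPYK + substrate in 50 mM TEA pH 7.2, 100 mM KCl, 10 mM MgCl2, 0.05% BSA, 0.01% Tween-20; cpd pinned; ADP 130 uM final; 45 min RT; Kinase-Glo Plus 10 min; luminescence endpoint.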
Flu NS1 inh: influenza NS1 function inhibition validation; 1,400 tested, under 10 active; shares compounds with NS1 inh; AID 492980; activity change, negative = inhibition, % at 32.9 µM; influenza NS1 function cell assay, 15-point titration; calls by dose curve; note: 0% is about no effect
PR8 titer: reduces influenza A/PR/8/34 replication in MDCK cells; shares compounds with NS1 inh; MDCK infected influenza A/PR/8/34, virus titer TCID50; stronger effect = lower value; virus titer (log TCID50), log10 TCID50 at 5 µM; 30% of 95 active; AID 504647; call rule not given here
The depositor's hits bear a star; [ ] = dose if it differs, or a comment. Unless noted, calls come from the whole dose curve; as a rule, active = well fitted curve in the direction sought with a large enough effect; inconclusive = small, poorly fitted or top-dose-only effect, or another doubt; inactive = no such curve, though single readings can be large; an effect the other way counts as inactive or inconclusive.

Results for CCC(C)C(=O)O[C@H]1C[C@@H](C)C=C2C=C[C@H](C)[C@H](CC[C@@H]3C[C@@H](O)CC(=O)O3)C21 (stereo partly specified) ?
Giardia FBPA inh: 3.1%

What do the screens show for `CS(=O)(=O)c1ccc([C@H](O)[C@H](CF)NC(=O)C(Cl)Cl)cc1`?
Giardia FBPA inh: 1.4%[21.7 µM]; Tb PYK inh: 6.1%[33.2 µM]

Results for O=c1c2ccccc2sn1-c1ccc(S(=O)(=O)N2CCCCC2)cc1 ?
AMA1 RON2 block: -0.7%; NS1 inh: -10.0%; Tb PYK inh: inconclusive

What do the screens show for `Cc1ccc(S(=O)(=O)Nc2ccccc2-c2ccccc2NS(=O)(=O)c2ccc(C)cc2)cc1`?
AMA1 RON2 block: -8.8%; NS1 inh: 10µM*; LmPK inh: 0.1%; Giardia FBPA inh: -0.8%; Tb PYK inh: 1.1%; Flu NS1 inh: -35.2; PR8 titer: 8.5

Results for O=C(CSc1nc2ccccc2c(=O)n1-c1ccccc1Cl)Nc1cccc(S(=O)(=O)N2CCOCC2)c1 ?
AMA1 RON2 block: 2.7%; NS1 inh: 11.2µM*; LmPK inh: 2.6%; Giardia FBPA inh: 1.1%; Tb PYK inh: -14.7%; Flu NS1 inh: 24.3; PR8 titer: 6.66*

How did COc1ccc(NC(=S)N(CCc2c(C)[nH]c3ccc(C)cc23)Cc2cccs2)cc1 do in these assays?
AMA1 RON2 block: 11.7%; NS1 inh: 11.2µM*; LmPK inh: 1.8%; Giardia FBPA inh: -1.0%; Tb PYK inh: -3.5%; Flu NS1 inh: -24.8

Results for Cc1ccc(S(=O)(=O)NCCc2nnc3ccc(SCC(=O)Nc4c(C)cc(C)cc4C)nn23)cc1 ?
Tb PYK inh: 2.9%

Results for COC(=O)C1=C(C)N(Cc2ccc(C)cc2)C(=O)/C1=C\c1ccc(O)c(OC)c1 ?
AMA1 RON2 block: inconclusive; NS1 inh: 10µM*; LmPK inh: -21.3%; Giardia FBPA inh: -27.3%; Tb PYK inh: inconclusive; Flu NS1 inh: inconclusive

Results for Cc1ccc(OCC(=O)Nc2ccc3c(c2)OCO3)cc1C ?
AMA1 RON2 block: 0.0%; NS1 inh: -34.7%; LmPK inh: -7.6%; Giardia FBPA inh: 0.0%; Tb PYK inh: 4.0%

What do the screens show for `COc1ccccc1-c1ccc2ncnc(NCc3cnc(C)cn3)c2c1`?
Giardia FBPA inh: 0.6%

How did O=[N+]([O-])c1ccc(N(c2ccccc2)c2ccccc2)cc1 do in these assays?
AMA1 RON2 block: 165.1%; NS1 inh: inconclusive; LmPK inh: 5.3%; Giardia FBPA inh: -10.4%; Tb PYK inh: 0.3%; Flu NS1 inh: inconclusive

Results for N#CC(=C1C=CC(=NO)C(Cl)=C1)c1ccccc1 ?
AMA1 RON2 block: inconclusive; Tb PYK inh: -2.0%

Results for COc1cccc(-n2c(SCc3cc(=O)oc4cc(O)c(O)cc34)nc3ccccc3c2=O)c1 ?
AMA1 RON2 block: 32.7%; NS1 inh: inconclusive; LmPK inh: 0.7%; Giardia FBPA inh: inconclusive; Tb PYK inh: -5.6%; Flu NS1 inh: -15.4

What do the screens show for `N/C(=N\OC(=O)c1ccc(Cl)c(Cl)c1)c1cccnc1`?
AMA1 RON2 block: 20.2%; NS1 inh: -68.5%; LmPK inh: -7.7%; Giardia FBPA inh: 2.7%; Tb PYK inh: 5.9%

How did Cn1c(=O)n(-c2ccc(C(C)(C)C#N)cc2)c2c3cc(-c4cnc5ccccc5c4)ccc3ncc21 do in these assays?
Tb PYK inh: 4.4%

What do the screens show for `CCOc1ccc(NC(=O)c2c(NCc3cccs3)sc3c2CCC(C)C3)cc1` (stereo unspecified)?
Tb PYK inh: -10.5%

What do the screens show for `O=C(NCCSc1c(-c2ccccc2)[nH]c2ccccc12)c1cc2ccccc2oc1=O`?
AMA1 RON2 block: inconclusive; NS1 inh: 11.2µM*; LmPK inh: 3.6%; Giardia FBPA inh: -1.1%; Tb PYK inh: -10.9%; Flu NS1 inh: -3.2

Results for O=C(N/N=C/c1ccc(Cl)c([N+](=O)[O-])c1)c1cc(-c2ccc3c4c(cccc24)CC3)n[nH]1 ?
AMA1 RON2 block: 19.4%; NS1 inh: 5.01µM*; LmPK inh: 3.7%; Giardia FBPA inh: 1.2%; Tb PYK inh: -3.8%; Flu NS1 inh: -1.3

How did COc1ccc(-n2c(SCC(=O)Nc3ccc4c(c3)OCO4)nc3ccccc3c2=O)cc1 do in these assays?
AMA1 RON2 block: -7.8%; NS1 inh: 22.4µM*; LmPK inh: -1.6%; Giardia FBPA inh: 2.6%; Tb PYK inh: -0.6%; Flu NS1 inh: 17.6

What do the screens show for `CC1=C(C(=O)OC(C)C)C(c2cccc([N+](=O)[O-])c2)n2c(cc(=O)[nH]c2=S)N1` (stereo unspecified)?
AMA1 RON2 block: 33.7%; NS1 inh: 11.2µM*; LmPK inh: 3.1%; Giardia FBPA inh: 19.7%; Tb PYK inh: 2.1%; Flu NS1 inh: 36.2

How did Cc1cc(C)c2c(=O)n(CC(=O)Nc3ccc(Cl)cc3)sc2n1 do in these assays?
AMA1 RON2 block: 15.9%; NS1 inh: -107.2%; LmPK inh: -22.5%; Giardia FBPA inh: -26.4%; Tb PYK inh: inconclusive

How did O=C(NCc1ccc(F)cc1)N[C@@H](Cc1ccccc1)C(=O)O do in these assays?
AMA1 RON2 block: 4.8%; NS1 inh: 1µM*; LmPK inh: 3.9%; Giardia FBPA inh: inconclusive; Tb PYK inh: -7.8%; Flu NS1 inh: 22.3

How did CCOC(=O)N1CCC(NC(=O)c2ccc3c(c2)sc2nc(-c4ccccc4)cn23)CC1 do in these assays?
AMA1 RON2 block: 0.0%; NS1 inh: inconclusive; LmPK inh: 0.6%; Giardia FBPA inh: 2.3%; Tb PYK inh: -3.5%; Flu NS1 inh: -11.6; PR8 titer: 7.5*

How did Cc1ccc(C(=O)[C@H](C)CN2CCCCC2)cc1 do in these assays?
Tb PYK inh: 0.1%

Results for Cn1c(CCN2CCCCC2)nc2cc(NS(=O)(=O)c3ccc(Cl)cc3)ccc21 ?
AMA1 RON2 block: -5.1%; NS1 inh: 0.891µM*; LmPK inh: 5.0%; Giardia FBPA inh: 15.9%; Tb PYK inh: 1.4%; Flu NS1 inh: -23.0

What do the screens show for `N=C(N)c1ccc(OCCCOc2ccc(C(=N)N)cc2Br)c(Br)c1`?
Tb PYK inh: -0.9%

High-throughput results as filed in PubChem BioAssay.
